Data reported in PubChem BioAssay (NCATS).
Results filed as inconclusive are left out. Activity calls are given as the source filed them. Calls follow the shape of the dose curve; as a rule, active = well fitted curve in the direction sought with a large enough effect; inconclusive = small, poorly fitted or top-dose-only effect, or another doubt; inactive = no such curve, though single readings can be large; an effect the other way counts as inactive or inconclusive.

Experiments:
[1] = qHTS of pediatric cancer cell lines to identify multiple opportunities for drug repurposing: Primary screen for TC32 cells (AID 1347089); also: % is scaled to controls: 0 for no effect and ±100 for the full control effect; nearly all actives have a fitted effect of over 60% in size
In short: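 Measured quantity: luminescence from CellTiter-Glo, reflecting metabolically active TC32 cells following 48 h of compound. Curves came straight from multi-point titrations, with 8 or 11 points in primary and 11 in confirmatory screening.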

[2] = qHTS of pediatric cancer cell lines to identify multiple opportunities for drug repurposing: Primary screen for DAOY cells (AID 1347090);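 also: series mostly up to about 46 µM; plate controls were DMSO for no effect and bortezomib for full effect; nearly all actives have a fitted effect of over 55% in size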
In short: (§1)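 Viability measured as metabolically active cells via CellTiter-Glo luminescence following 48 hours of compound exposure, 11-point dilutions in confirmatory testing. 500-1,000 cells/well plated 5 hours before dosing; controls were DMSO and 2.3 µM bortezomib.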

[3] = qHTS of pediatric cancer cell lines to identify multiple opportunities for drug repurposing: Primary screen for SJ-GBM2 cells (AID 1347091);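 also: plate controls were DMSO neutral control for no effect and bortezomib for full effect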
In short: as §1

[4] = qHTS of pediatric cancer cell lines to identify multiple opportunities for drug repurposing: Primary screen for A673 cells (AID 1347092); also: % is scaled to controls: 0 for no effect and ±100 for the full control effect; nearly all actives have a fitted effect of over 45% in size
In short: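 Cells are plated, rested 5 h, dosed by pintool, incubated 48 h, then lysed with CellTiter-Glo and read by luminescence. DMSO is the neutral control; bortezomib at 2.3 uM final is the positive control.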

[5] = qHTS of pediatric cancer cell lines to identify multiple opportunities for drug repurposing: Primary screen for BT-37 cells (AID 1347094);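 also: series mostly up to about 57 µM; plate controls were DMSO for no effect and bortezomib for full effect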
In short: (§2)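 Readout: CellTiter-Glo luminescence, 48 h treatment. Controls DMSO (neutral) and bortezomib 2.3 µM final (positive). Potency and efficacy taken from primary-screen concentration-response curves.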

[6] = qHTS of pediatric cancer cell lines to identify multiple opportunities for drug repurposing: Primary screen for NB-EBc1 cells (AID 1347095);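 also: plate controls were DMSO neutral control for no effect and bortezomib for full effect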
In short: as §2

[7] = qHTS of pediatric cancer cell lines to identify multiple opportunities for drug repurposing: Primary screen for U-2 OS cells (AID 1347096);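 also: plate controls were DMSO wells for no effect and bortezomib positive control wells for full effect; nearly all actives have a fitted effect of over 50% in size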
In short: (§3)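 Viability after 48 h compound treatment at 37C, 500-1,000 cells/well, read as ATP luminescence with CellTiter-Glo. Primary screens used 11-point (MIPE, 0.78 nM-46 µM) or 8-point (NPC, 0.59 nM-46 µM) final concentrations; follow-up screens used 11-point dilutions.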

[8] = qHTS of pediatric cancer cell lines to identify multiple opportunities for drug repurposing: Primary screen for Saos-2 cells (AID 1347097); also: % is scaled to controls: 0 for no effect and ±100 for the full control effect; nearly all actives have a fitted effect of over 40% in size
In short: as §2

[9] = qHTS of pediatric cancer cell lines to identify multiple opportunities for drug repurposing: Primary screen for SK-N-SH cells (AID 1347098); also: % is scaled to controls: 0 for no effect and ±100 for the full control effect; nearly all actives have a fitted effect of over 65% in size
In short: (§4)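 Cells (500-1,000/well) rested 5 h, then received compounds for 48 h; metabolically active cells were measured by CellTiter-Glo luminescence. Final concentrations spanned up to 46 µM (MIPE, 11-point) or 0.59 nM-46 µM (NPC, 8-point) in primary screens, 11-point in follow-ups.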

[10] = qHTS of pediatric cancer cell lines to identify multiple opportunities for drug repurposing: Primary screen for NB1643 cells (AID 1347099);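 also: plate controls were DMSO neutral control for no effect and bortezomib positive control for full effect; nearly all actives have a fitted effect of over 50% in size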
In short: as §2

[11] = qHTS of pediatric cancer cell lines to identify multiple opportunities for drug repurposing: Primary screen for Rh18 cells (AID 1347102); also: % is scaled to controls: 0 for no effect and ±100 for the full control effect; nearly all actives have a fitted effect of over 65% in size
In short: as §3

[12] = qHTS of pediatric cancer cell lines to identify multiple opportunities for drug repurposing: Primary screen for OHS-50 cells (AID 1347103); also: nearly all actives have a fitted effect of over 40% in size; also: potency is read from the fitted curve at half-maximal effect;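 as to activity change, negative = cytotoxic: plate controls were DMSO neutral control for no effect and bortezomib positive control for full effect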
In short: as §4

[13] = qHTS of pediatric cancer cell lines to identify multiple opportunities for drug repurposing: Primary screen for RD cells (AID 1347104);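 also: plate controls were DMSO for no effect and bortezomib for full effect; nearly all actives have a fitted effect of over 55% in size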
In short: as §2

[14] = qHTS of pediatric cancer cell lines to identify multiple opportunities for drug repurposing: Primary screen for SK-N-MC cells (AID 1347093);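 also: series mostly up to about 46 µM; plate controls were DMSO neutral control for no effect and bortezomib for full effect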
In short: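 Metabolically active cells were quantified by ATP-dependent luminescence (CellTiter-Glo, 15 min at room temperature) following 48 h treatment. Cells had been plated at 500-1,000 per well and settled for 5 h beforehand.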

[15] = qHTS of pediatric cancer cell lines to identify multiple opportunities for drug repurposing: Primary screen for LAN-5 cells (AID 1347100);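 also: plate controls were DMSO neutral control for no effect and bortezomib positive control for full effect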
In short: as §3

[16] = qHTS of pediatric cancer cell lines to identify multiple opportunities for drug repurposing: Primary screen for BT-12 cells (AID 1347101);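 also: plate controls were DMSO for no effect and bortezomib positive control for full effect; nearly all actives have a fitted effect of over 25% in size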
In short: as §4

C=C1C[C@H]2[C@@H]3C=C(C)C4=CC(=O)CC[C@]4(C)[C@H]3CC[C@]2(C)[C@@]1(OC(C)=O)C(C)=O
inactive: Potency [1] | Potency [2] | Potency [3] | Potency [4] | Potency [5] | Potency [6] | Potency [7] | Potency [8] | Potency [9] | Potency [10] | Potency [11] | Potency [13]
active: Potency [12] 30.9 µM

NCCCC[C@H](N[C@@H](CCc1ccccc1)C(=O)O)C(=O)N1CCC[C@H]1C(=O)O
inactive: Potency [1] | Potency [2] | Potency [3] | Potency [4] | Potency [14] | Potency [5] | Potency [6] | Potency [7] | Potency [8] | Potency [10] | Potency [15] | Potency [16] | Potency [11] | Potency [12] | Potency [13]

CCCCN1CCCC1C(=O)Nc1c(C)cc(C)cc1C (centres undefined)
inactive: Potency [1] | Potency [2] | Potency [3] | Potency [4] | Potency [14] | Potency [5] | Potency [6] | Potency [7] | Potency [9] | Potency [15] | Potency [16] | Potency [11] | Potency [13]

c1ccc(OCc2ccc(CCCN3CCOCC3)cc2)cc1
inactive: Potency [1] | Potency [2] | Potency [3] | Potency [4] | Potency [14] | Potency [5] | Potency [6] | Potency [7] | Potency [8] | Potency [9] | Potency [11] | Potency [13]

CC(C)COC(=O)c1ccc(N)cc1
inactive: Potency [1] | Potency [2] | Potency [3] | Potency [4] | Potency [14] | Potency [5] | Potency [6] | Potency [7] | Potency [8] | Potency [10] | Potency [15] | Potency [16] | Potency [11] | Potency [12]

CCn1cc(C(=O)O)c(=O)c2cnc(N3CCCC3)nc21
inactive: activity change, negative = cytotoxic [1] 4.83% [at 9.17 µM] | activity change, negative = cytotoxic [2] -3.72% [at 9.22 µM] | activity change, negative = cytotoxic [3] -2.71% [at 9.22 µM] | activity change, negative = cytotoxic [4] -17.7% [at 9.22 µM] | activity change, negative = cytotoxic [14] -9.99% [at 9.22 µM] | activity change, negative = cytotoxic [5] 0.276% [at 11.5 µM] | activity change, negative = cytotoxic [6] -3.37% [at 9.22 µM] | activity change, negative = cytotoxic [7] 4.46% [at 9.22 µM] | activity change, negative = cytotoxic [8] 0.0364% [at 9.22 µM] | activity change, negative = cytotoxic [10] 1.66% [at 9.22 µM] | activity change, negative = cytotoxic [15] -2.09% [at 9.22 µM] | activity change, negative = cytotoxic [16] 1.9% [at 11.5 µM] | activity change, negative = cytotoxic [11] 15.8% [at 9.22 µM] | activity change, negative = cytotoxic [12] -0.536% [at 11.5 µM]

Cc1cc(=O)n(-c2ccccc2)n1C
inactive: Potency [1] | Potency [2] | Potency [3] | Potency [4] | Potency [14] | Potency [5] | Potency [6] | Potency [7] | Potency [8] | Potency [10] | Potency [15] | Potency [16] | Potency [11] | Potency [12] | Potency [13]

N[C@H](Cc1c[nH]c2ccccc12)C(=O)O
inactive: Potency [1] | Potency [2] | Potency [3] | Potency [4] | Potency [14] | Potency [5] | Potency [6] | Potency [7] | Potency [9] | Potency [10] | Potency [15] | Potency [16] | Potency [11] | Potency [12] | Potency [13]

CC(=O)Nc1c(I)cc(I)c(C(=O)O)c1I
inactive: Potency [1] | Potency [2] | Potency [3] | Potency [4] | Potency [14] | Potency [5] | Potency [6] | Potency [7] | Potency [8] | Potency [10] | Potency [15] | Potency [16] | Potency [11] | Potency [12] | Potency [13]

C[C@H](O)C(=O)Nc1c(I)c(C(=O)NC(CO)CO)c(I)c(C(=O)NC(CO)CO)c1I
inactive: Potency [1] | Potency [2] | Potency [3] | Potency [4] | Potency [14] | Potency [5] | Potency [6] | Potency [7] | Potency [8] | Potency [10] | Potency [15] | Potency [16] | Potency [11] | Potency [12] | Potency [13]

C#C[C@]1(O)CC[C@H]2[C@@H]3CCC4=CC(=O)CC[C@@H]4[C@H]3CC[C@@]21C
inactive: Potency [1] | Potency [2] | Potency [3] | Potency [4] | Potency [14] | Potency [5] | Potency [7] | Potency [8] | Potency [9] | Potency [10] | Potency [15] | Potency [16] | Potency [11] | Potency [12] | Potency [13]

NC(=O)c1cc[n+](CC2=C(C(=O)[O-])N3C(=O)[C@@H](NC(=O)Cc4cccs4)[C@H]3SC2)cc1
inactive: Potency [1] | Potency [2] | Potency [3] | Potency [4] | Potency [14] | Potency [5] | Potency [6] | Potency [7] | Potency [8] | Potency [15] | Potency [16] | Potency [12]

CC(O)C(=O)O (centres undefined)
inactive: Potency [1] | Potency [2] | Potency [3] | Potency [4] | Potency [14] | Potency [5] | Potency [6] | Potency [7] | Potency [8] | Potency [10] | Potency [15] | Potency [16] | Potency [11] | Potency [12] | Potency [13]

C[C@H]1[C@H](NC(=O)/C(=N/OC(C)(C)C(=O)O)c2csc(N)n2)C(=O)N1S(=O)(=O)O (stereo in doubt)
inactive: Potency [1] | Potency [2] | Potency [3] | Potency [4] | Potency [14] | Potency [5] | Potency [6] | Potency [7] | Potency [8] | Potency [10] | Potency [15] | Potency [16] | Potency [11] | Potency [12] | Potency [13]

CCN(CC)C(=O)/C(C#N)=C/c1cc(O)c(O)c([N+](=O)[O-])c1
inactive: Potency [1] | Potency [2] | Potency [3] | Potency [4] | Potency [14] | Potency [7] | Potency [8] | Potency [10] | Potency [11] | Potency [13]

Cc1cc2c(cc1CC(=O)c1sccc1S(=O)(=O)Nc1onc(C)c1Cl)OCO2
inactive: Potency [1] | Potency [2] | Potency [3] | Potency [4] | Potency [14] | Potency [5] | Potency [6] | Potency [7] | Potency [8] | Potency [10] | Potency [15] | Potency [16] | Potency [11] | Potency [12] | Potency [13]

COc1cc2c(cc1OC)C(=O)C(CC1CCN(Cc3ccccc3)CC1)C2 (centres undefined)
inactive: Potency [1] | Potency [2] | Potency [3] | Potency [4] | Potency [14] | Potency [5] | Potency [6] | Potency [7] | Potency [8] | Potency [16] | Potency [11] | Potency [13]

CCN1CCN(c2cc3c(cc2F)c(=O)c(C(=O)O)cn3C2CC2)CC1
inactive: Potency [1] | Potency [2] | Potency [3] | Potency [4] | Potency [14] | Potency [5] | Potency [6] | Potency [7] | Potency [8] | Potency [15] | Potency [16] | Potency [11] | Potency [12] | Potency [13]

C[C@]12CC[C@H]3[C@@H](CCC4=CC(=O)CC[C@@]43C)[C@@H]1CC[C@@H]2C(=O)CO
inactive: Potency [1] | Potency [2] | Potency [3] | Potency [4] | Potency [14] | Potency [5] | Potency [6] | Potency [7] | Potency [8] | Potency [9] | Potency [15] | Potency [11]

CCC(=O)c1c(O)cc(O)cc1O
inactive: Potency [1] | Potency [2] | Potency [3] | Potency [4] | Potency [14] | Potency [5] | Potency [6] | Potency [7] | Potency [8] | Potency [10] | Potency [15] | Potency [16] | Potency [11] | Potency [12]

CCCCOc1ccc(OCCCN2CCOCC2)cc1
inactive: Potency [1] | Potency [2] | Potency [3] | Potency [4] | Potency [14] | Potency [5] | Potency [6] | Potency [7] | Potency [8] | Potency [9] | Potency [11] | Potency [13]

O=C(Nc1ccc(Cl)c(Cl)c1)C1CC1
inactive: Potency [1] | Potency [2] | Potency [3] | Potency [4] | Potency [14] | Potency [5] | Potency [6] | Potency [8] | Potency [10] | Potency [15] | Potency [11] | Potency [13]
